The source of these data is patent US20030059769, “High affinity nucleic acid ligands to lectins” (published 2003).

This test deals with T1, L-selectin (LS-Rg) (Homo sapiens, UniProt P14151 P14151:39-332).
T1 sequence: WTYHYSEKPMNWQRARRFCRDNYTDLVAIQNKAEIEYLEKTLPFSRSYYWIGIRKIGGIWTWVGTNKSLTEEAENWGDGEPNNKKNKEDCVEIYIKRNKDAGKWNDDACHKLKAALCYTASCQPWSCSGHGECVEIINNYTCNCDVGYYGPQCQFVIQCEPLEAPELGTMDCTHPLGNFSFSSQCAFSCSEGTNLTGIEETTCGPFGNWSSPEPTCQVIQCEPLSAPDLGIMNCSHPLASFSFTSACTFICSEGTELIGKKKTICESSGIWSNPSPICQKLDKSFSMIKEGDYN
Kind of test: filter; 26-nt hairpin truncate. The conditions noted are these: tags: human IgG2 Fc fusion, chain copies: dimer, label: 32P; ssDNA.

For GCGTTACAAGGTGCTAAACGTAACGT, the binding signal was determined as 100 fold weaker than LD227.
Sequence CCAGTACAAGGTGCTAAACGTAATGG registered a binding signal of 20 fold weaker than LD201.
